Potency and activity change, negative = cytotoxic data for 40 compounds are collected here from PubChem BioAssay (NCATS).

Each structure is given as a SMILES string. Records with an inconclusive call do not appear. Entries that show only a call come without a potency. A number with no mark means an inactive call. The source made the active and inactive calls. Calls come from the whole dose curve; as a rule, active = well fitted cell-killing curve with a large enough effect; inconclusive = small, poorly fitted or top-dose-only effect; inactive = flat fitted curve, though single readings scatter.
Potency is the fitted concentration of half-maximal effect.

A short description of this assay: qHTS of pediatric cancer cell lines to identify multiple opportunities for drug repurposing: Primary screen for DAOY cells (AID 1347090). Note: nearly all actives have a fitted effect of over 55% in size. The conditions noted are these: DAOY medulloblastoma viability, CellTiter-Glo luminescence, 48 h; series mostly up to 46 µM. The text has this:
Drug repurposing or repositioning has been offered as a strategy for drug development in oncology programs. This approach has special potential for childhood cancers and other rare or orphan diseases, where the expected return on new drug development has been a disincentive to pharmaceuticals.
In this project we exploit the poly-pharmacology of drugs to discover new indications via phenotypic screening of a panel of 19 well-characterized cell lines derived from solid tumors seen in children and adolescents. The goal is to identify approved drugs with previously unrecognized anticancer properties that has the potential to reveal new mechanisms and biological processes involved in carcinogenesis or drug resistance. We employed a titration-based paradigm (quantitative high-throughput screening or qHTS), where all compounds were tested at multiple concentrations for their effect on cell viability. Concentration-response curves (CRCs) were derived directly from the primary screen, and both potency and efficacy values were used to identify compounds with robust bioactivity profiles. We screened the NIH Chemical Genomics Center (NCGC) Pharmaceutical Collection (NPC) and Mechanism Interrogation Plate (MIPE) small molecule collections of approved and investigational compounds against these cell lines; and measured metabolically active cells after 48 hours of compound treatment as a proxy for cell viability.
Assay Submitter: Nathalia J. Martinez, National Center for Advancing Translational Sciences, National Institutes of Health, Rockville, MD, USA; email: natalia.martinez@nih.gov
[1] Shen, M et al. Quantitative high-throughput phenotypic screening of pediatric cancer cell lines identifies multiple opportunities for drug repurposing. Oncotarget 2017 Dec 19;9(4):4758-4772. PMID 29435139.
The cells were obtained from University of North Carolina (UNC), Pediatric Preclinical Testing Program (PPT), and Coriell Institute (CI).
qHTS cell viability assay:
Cells were assayed in growth media at a density of 500-1,000 cells/well. Five microliters of cells were dispensed into 1,536-well, white, solid-bottom, TC-treated plates (Greiner Bio One) using a multidrop dispenser and incubated at 37 degrees C, 5% CO2, under a humidified atmosphere for 5 hours. Twenty-three nanoliters of compounds and controls (neutral control DMSO or positive control bortezomib at final concentration of 2.3 µM) were subsequently transferred by Kalypsys pintool. For primary screens, the MIPE collection was tested at 11-point dilutions (final concentrations range from 0.78 nM to 46 µM) and the NPC collection at 8-point dilutions (final concentrations range from 0.59 nM to 46 µM). Compounds tested in follow-up screens were assayed at 11-point dilutions. Cells were incubated for 48 hours, followed by addition of 3 uL of CellTiter-Glo (Promega). After a 15 min incubation at room temperature, samples were analyzed for luminescence intensity using a ViewLux High-throughput CCD imager equipped with clear filters.
Regarding `CCC1=C[C@@H]2CN(C1)Cc1c([nH]c3ccccc13)[C@@](C(=O)OC)(c1cc3c(cc1OC)N(C)[C@H]1[C@@](O)(C(=O)OC)[C@H](OC(C)=O)[C@]4(CC)C=CCN5CC[C@]31[C@@H]54)C2`, the Potency is 0.0531 µM (active).

Regarding `CCN1CCN(c2cc(-c3ccc(F)cc3)c3c(n2)CCCCCC3)CC1`, the Potency result is “inactive”.

`CC(=O)Nc1ccc(S(=O)(=O)Nc2cc(C)on2)cc1`: the Potency entry was “inactive”.

`CC(=O)OCC(=O)[C@@]1(O)[C@H](OC(C)=O)C[C@H]2[C@@H]3CCC4=CC(=O)C=C[C@]4(C)[C@@]3(F)[C@@H](O)C[C@@]21C`: the Potency result was “inactive”.

As for `CC(NC(CCc1ccccc1)C(=O)O)C(=O)N1C(=O)N(C)CC1C(=O)O` (stereo not given), the Potency result is “inactive”.

For `O=C1Nc2ccccc2C1(c1ccc(O)cc1)c1ccc(O)cc1`, the Potency result was “inactive”.

On to `O=C(Nc1ccc(S(=O)(=O)N2CCOCC2)cc1)c1cc(Cl)ccc1NS(=O)(=O)c1ccc(Cl)s1`, for which the Potency entry was “inactive”.

For the compound `Cc1cc(O)c(C)c(C)c1O`, the Potency result was “inactive”.

In the case of `CC1CN(c2cc3c(cc2F)c(=O)c(C(=O)O)cn3-c2ccc(F)cc2F)CCN1` (stereo not given), the activity change, negative = cytotoxic is 0.682% [at 4.84 µM].

With `CCCCOC(=O)CCCCCCCCC(=O)OCCCC`, the Potency result was “inactive”.

Turning to `CCCc1ncc(C(=O)O)s1`, the Potency entry is “inactive”.

As for `Cc1ccc(Cl)c(OCC(O)CNC(C)(C)C)c1` (stereo not given), the Potency result was “inactive”.

As for `CCC(=O)O[C@H]1[C@H](O[C@@H]2[C@@H](C)[C@H](O[C@H]3C[C@@](C)(OC)[C@@H](O)[C@H](C)O3)[C@@H](C)C(=O)O[C@H](CC)[C@@](C)(O)[C@H](O)[C@@H](C)C(=O)[C@H](C)C[C@@]2(C)O)O[C@H](C)C[C@@H]1N(C)C`, the Potency entry is “inactive”.

Turning to `CCOc1ncc(F)c(=O)[nH]1`, the Potency result is “inactive”.

On to `CC(=O)O[C@H]1CC[C@@]2(C)C(=CC[C@@H]3[C@@H]2CC[C@]2(C)C(C(C)=O)=CC[C@@H]32)C1`, for which the Potency result is “inactive”.

Take `CCCC(=O)c1cc(O)c(O)cc1O`: the Potency result was “inactive”.

`C1=CC2C3C=CC(C3)C2C1` (stereo not given): the Potency result was “inactive”.

Turning to `Nc1ccc(C(=O)OCC(O)CO)cc1` (stereo not given), the Potency result is “inactive”.

Regarding `COC(=O)c1cc(S(N)(=O)=O)ccc1OC`, the Potency result is “inactive”.

`O=C(COCCOCCOCC(=O)Nc1c(I)cc(I)c(C(=O)O)c1I)Nc1c(I)cc(I)c(C(=O)O)c1I`: the Potency result was “inactive”.

`O=C(OCCN1CCOCC1)c1cccnc1Nc1cccc(C(F)(F)F)c1`: the Potency entry is “inactive”.

With `CC(C(=O)O)c1ccc(/C=C2\CCCCC2=O)cc1` (stereo not given), the Potency entry was “inactive”.

For `CCC[C@H](N[C@@H](C)C(=O)N1[C@H](C(=O)O)C[C@@H]2CCCC[C@@H]21)C(=O)OCC`, the Potency result is “inactive”.

Take `O=C(O)c1[nH]n(-c2ccc(S(=O)(=O)O)cc2)c(=O)c1N=Nc1ccc(S(=O)(=O)O)cc1`: the Potency result is “inactive”.

Turning to `Cc1ncc(CO)c(CO)c1O`, the Potency entry was “inactive”.

Regarding `OCCOCCN1CCN(C(c2ccccc2)c2ccc(Cl)cc2)CC1` (stereo not given), the Potency result is “inactive”.

For `O=C(OCC(O)CO)c1ccccc1Nc1ccnc2c(C(F)(F)F)cccc12` (stereo not given), the Potency entry was “inactive”.

In the case of `CN1CCC(=C2c3ccccc3CCc3cccnc32)CC1`, the Potency entry is “inactive”.

For `O=C(NO)c1ccccc1`, the Potency entry is “inactive”.

For the compound `O=C(CS(=O)Cc1ccco1)NC/C=C\COc1cc(CN2CCCCC2)ccn1` (stereo not given), the Potency result is “inactive”.

As to `O=C(O)C(=O)Nc1cccc(-c2nn[nH]n2)c1`, the Potency result is “inactive”.

On to `COc1ccccc1N1CCN(CC(O)COc2cc(OC)c(OC)c(OC)c2)CC1` (stereo not given), for which the Potency entry was “inactive”.

Regarding `O=C(Nc1ccc(Cl)cc1)Nc1ccc(Cl)c(C(F)(F)F)c1`, the Potency was 13.3 µM (active).

Turning to `CCOC(=O)C(=O)CCc1ccccc1`, the Potency entry was “inactive”.

Take `CCCCCN(CCCOC)C(=O)C(CCC(=O)O)NC(=O)c1ccc(Cl)c(Cl)c1` (stereo not given): the Potency entry was “inactive”.

On to `CCO[C@H](Cc1ccc(OCCc2ccc(OS(C)(=O)=O)cc2)cc1)C(=O)O`, for which the Potency entry was “inactive”.

For the compound `CCCCCCOC(=O)NC(=N)c1ccc(NCc2nc3cc(C(=O)N(CCC(=O)OCC)c4ccccn4)ccc3n2C)cc1`, the Potency result is “inactive”.

Take `Cc1cc(C(C)(C)C)c(O)c(C(C)(C)C)c1`: the Potency entry is “inactive”.

As for `CC(=O)CC/C=C(\C)CC/C=C(\C)CC/C=C(\C)CCC=C(C)C`, the Potency result is “inactive”.

Turning to `O=C1[C@@H]2[C@H]3CC[C@H](C3)[C@@H]2C(=O)N1CCCCN1CCN(c2ncccn2)CC1`, the Potency entry is “inactive”.
